# Laboratory results as given in the supplement of paper PMC9023506.
# Counter-ions that a name gives are not always drawn.
# Test system: Danio rerio larvae (5 dpf)
# Assay: startle response to 20-s acoustic pulses, difference vs DMSO (percentage points (treated minus DMSO)); higher = more of the behaviour than the DMSO vehicle control
# Settings: 10 µM; exposure time: 3 h pre-incubation + 3 h imaging
# Protocol: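 5-dpf wild-type zebrafish larvae were imaged in 96-well plates. They were treated with 190 Tocris FDA-approved drugs at 10 µM (1 µl/ml DMSO) for 3 h before and 3 h during imaging at 28.5 °C, 48 larvae per drug. Automated image analysis gave % time moving and optomotor responses. Values are drug group mean minus DMSO vehicle mean (n=844), in percentage points, for 10 behaviours.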
row,Compound,startle response to 20-s acoustic pulses
1,COc1ccc(C(CN(C)C)C2(O)CCCCC2)cc1 (configuration not stated) [Venlafaxine hydrochloride],-5.93
2,CC(C)C[C@H]1C(=O)N2CCC[C@H]2[C@]2(O)O[C@](NC(=O)[C@@H]3C=C4c5cccc6[nH]c(Br)c(c56)C[C@H]4N(C)C3)(C(C)C)C(=O)N12 [Bromocriptine mesylate],-8.49
3,O=c1[nH]c2ccccc2n1C1CCN(CCCC(c2ccc(F)cc2)c2ccc(F)cc2)CC1 [Pimozide],2.42
4,CN1C[C@H](C(=O)N[C@]2(C)O[C@@]3(O)[C@@H]4CCCN4C(=O)[C@H](Cc4ccccc4)N3C2=O)C[C@@H]2c3cccc4[nH]cc(c34)C[C@H]21 [Dihydroergotamine mesylate],5.17
5,Cc1cccc([C@H](C)c2c[nH]cn2)c1C [Dexmedetomidine hydrochloride],6.09
6,CC[C@@H](C(N)=O)N1CCCC1=O [Levetiracetam],1.64
7,CCN(C)C(=O)Oc1cccc([C@H](C)N(C)C)c1 [Rivastigmine tartrate],5.58
8,C=CCN1C[C@H](C(=O)N(CCCN(C)C)C(=O)NCC)C[C@@H]2c3cccc4[nH]cc(c34)C[C@H]21 [Cabergoline],-8.7
9,COc1cc2c(cc1OC)C1CC(=O)C(CC(C)C)CN1CC2 (configuration not stated) [Tetrabenazine],-5.81
10,CC(O)(CS(=O)(=O)c1ccc(F)cc1)C(=O)Nc1ccc(C#N)c(C(F)(F)F)c1 (configuration not stated) [Bicalutamide],0.332
11,C=C1C[C@@H]2[C@H](CC[C@]3(C)C(=O)CC[C@@H]23)[C@@]2(C)C=CC(=O)C=C12 [Exemestane],2.55
12,N[C@@H]1C[C@H]1c1ccccc1 [Tranylcypromine hydrochloride],-9.81
